# Compound activity as filed in PubChem.
# Pf growth 96h – P. falciparum growth inhibition at 96 hour, primary screen for plastid delayed-death inhibitors; Potency, µM (top dose mostly 28.7 µM), for the others: at the highest dose activity change, negative = inhibition, actives largely listed as inhibitors; P. falciparum luciferase reporter growth, 96 h; actives 6.9% (n = 320,000); AID 504834; further: potency means the concentration at half of the fitted maximal effect; on the % scale 0 is the no-effect control and ±100 the full control effect
#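 P. falciparum expressing integrated firefly luciferase, in erythrocytes at 2% hematocrit, 0.05% parasitemia, incubated with compounds 96 h at 37 C, 5% CO2. Growth inhibition read as loss of luminescence; two-generation exposure targets delayed-death apicoplast inhibitors.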
# CHX counter – affects cycloheximide protein synthesis inhibition readout, counter-screen; AID 2314; cell reporter, cycloheximide protein synthesis inhibition counterscreen; max response, %; actives 12% (n = 300,000); in the data active means max response mostly above about 13%, no sharp cut-off; inactive means mostly below about 14%; further: read at 38.3 µM for the half of the compounds with a filed dose; 0% is about no effect
# Pf growth 48h – inhibits P. falciparum growth in the first generation, 48 h; P. falciparum luciferase growth in erythrocytes, 48 h; Potency, µM (highest dose often 28.7 µM), for inactives: at the top dose activity change, negative = inhibition, most hits filed as inhibitors; actives 5.9% (n = 310,000); further: potency means the concentration at half of the fitted maximal effect; on the % scale 0 is the no-effect control and ±100 the full control effect
#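 First compound was added to culture medium, then infected red cells at 0.1% parasitemia and 2% hematocrit (final). After incubation at 37 C under 5% CO2, luciferase detection reagent was dispensed and light output recorded.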
# Shiga toxin inh – blocks Shiga toxin action in Vero cells; Vero cells, Shiga toxin protein synthesis inhibition reporter; inhibition, % at 38.7 µM; actives 9.2% (n = 290,000); AID 2315; in the data active means inhibition mostly above about 28%, no sharp cut-off; inactive means mostly below about 43%; further: 0% is about no effect
# FBPA Giardia inh – Giardia lamblia aldolase inhibition; A8B2U2; purified Giardia FBPA; Potency, µM (titrated, usually from 59.6 µM), inactives show top-dose activity, negative = inhibition, actives largely listed as inhibitors; actives 0.71% (n = 290,000); further: potency means the concentration at half of the fitted maximal effect; on the % scale 0 is the no-effect control and ±100 the full control effect; nearly all actives have a fitted effect of over 55% in size
# Target sequence (A8B2U2 whole entry, looked up): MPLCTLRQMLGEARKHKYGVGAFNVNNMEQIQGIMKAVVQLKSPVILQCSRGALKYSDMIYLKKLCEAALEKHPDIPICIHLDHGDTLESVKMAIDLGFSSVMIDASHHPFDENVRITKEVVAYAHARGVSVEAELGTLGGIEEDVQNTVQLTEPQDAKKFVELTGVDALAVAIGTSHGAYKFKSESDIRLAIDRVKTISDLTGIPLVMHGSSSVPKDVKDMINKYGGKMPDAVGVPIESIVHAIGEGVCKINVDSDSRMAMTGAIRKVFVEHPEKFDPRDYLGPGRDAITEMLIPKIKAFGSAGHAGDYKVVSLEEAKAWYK
#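 40 nM FBPA preincubated 10 min at RT with compound (up to 57.5 uM final), then substrate plus GAPDH/TPI/NAD/arsenate coupling and diaphorase/resazurin added. Fluorescence read after 20 min at RT, 525/598 nm.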
# NS1 inh – influenza NS1 inhibition | Potency, µM (highest dose often 46.1 µM), inactives show at the top dose activity, positive = more growth | actives 0.4% (n = 270,000); calls by dose curve; further: potency means the concentration at half of the fitted maximal effect; actives are rising curves; nearly all actives have a fitted effect of over 50% in size
#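 A cell-based growth assay was used: compounds that relieve NS1-induced slow growth of budding yeast raise OD600. Assay medium was yeast nitrogen base with ammonium sulphate and -URA supplement, pH 6.0, with 2% galactose.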
# * marks the source's active call; other numbers are inactive results; ? = inconclusive; / = no result shown; [ ] = another dose, or the depositor's remark. Only some compounds are listed: those with a hit (about 21% of all), similar ones and a draw of the others. Unless noted, the call rests on the fitted dose curve; in most records, active means well fitted curve in the direction sought with a large enough effect; inconclusive means small, poorly fitted or top-dose-only effect, or another doubt; inactive means no such curve, though single readings can be large; an effect the other way counts as inactive or inconclusive.
SMILES,Pf growth 96h,CHX counter,Pf growth 48h,Shiga toxin inh,FBPA Giardia inh,NS1 inh
C[C@@H]1O[C@@H](Oc2c(-c3cc(O)c(O)c(O)c3)oc3cc(O)cc(O)c3c2=O)[C@H](O)[C@H](O)[C@H]1O,?,-14.7,13.1µM*,-7.4,?,3.5%
O=C(O)c1ccc(N2C(=O)/C(=C/C=C/c3ccccc3)SC2=S)cc1,33.3%,-3.7,-62.1%[1.15 µM],-3.5,-14.3%,6.9%
COc1ccccc1NC(=O)c1cc2ccccc2nc1C,-14.5%,-2.2,-14.4%,-8.6,0.3%,-0.5%
O=C(CCCN1C(=O)/C(=C/c2ccccc2Cl)SC1=S)NCCCN1CCOCC1,?,-3.5,11.7µM*,-9.2,1.7%,20.1%
CCCCCCCCCCCCCCCC[n+]1cccc2ccccc21,?,-8.6,0.828µM*,-13.0,2.7%,-14.4%
COc1ccc(O[C@H]2C=C[C@@H](c3ccccc3)O[C@@H]2CO/N=C(\C)CCN2CCCCc3nc(C)c(C)cc32)cc1,?,4.0,1.65µM*,44.6,-1.8%[12.9 µM],-69.3%
NC(=O)n1c(O)c(C(=O)c2cccs2)c2cc(Cl)ccc21,-11.3%,-4.5,-7.1%,-4.5,-1.0%,/
COc1ccc(NS(=O)(=O)c2ccc(NS(=O)(=O)c3cccs3)cc2)cc1,-0.2%,-4.8,10.1%,-8.4,-12.9%,5.6%
CN(C)c1nc(N)nc(-c2nc3ccccc3s2)n1,/,39.4*,136.3%,100.8*,8.7%,-7.0%
CCC(C(=O)OCC(=O)Nc1c(Cl)cccc1Cl)c1ccccc1 (configuration not stated),-14.0%,-3.2,-0.3%,-0.8,3.9%,-16.3%
Cn1c(SCc2nnc(-c3ccccc3)o2)nc2ccccc21,-10.1%,19.9,-9.8%,-5.4,-29.3%,/
CCOc1ccc(C2=Nn3c(nnc3-c3ccccc3OC)SC2)cc1,?,-5.2,13.1µM*,-15.2,-0.4%,3.0%
CC(C(=O)NCC1CCCCC1)N1CCN(S(=O)(=O)c2ccccc2F)CC1 (configuration not stated),?,-1.7,?,-2.0,2.3%,/
COCC1CCN(C(=O)c2ccc3oc(CCCc4ccccc4)nc3c2)C1 (configuration not stated),3.7µM*,28.7*,-24.1%,39.3,/,-5.7%
OC(CNCc1ccccc1)c1ccccc1 (configuration not stated),?,1.4,9.28µM*,1.1,2.7%,0.7%
CSc1cccc(NC(=O)CN(C)S(=O)(=O)c2cnc[nH]2)c1,?,9.5,26.3%,16.0,/,9.3%
O=C1NN(c2ccc(F)cc2)C(=O)/C1=C\C=C\c1ccco1,1.65µM*,-2.1,-1.3%,8.6,-1.4%,22.1%
Cc1c(CN2CCC(n3nccc3NC(=O)C3CC3)CC2)[nH]c2ccccc12,3.7%,-4.4,?,-11.7,/,-0.4%
CCC1CCCCN1C(=O)CSc1nnc(-c2c[nH]c3ccccc23)o1 (configuration not stated),-6.9%,16.2*,/,28.4,2.3%,5.7%
CN(Cc1ccco1)c1ncnc2ccc(-c3cccc(NS(C)(=O)=O)c3)cc12,/,/,/,/,-12.9%,/
CN(C)C(=O)c1cc(C(=O)c2c(F)cccc2F)c[nH]1,37.9%,11.2,36.9%,16.2,-1.9%,2.5%
COc1cccc(CNc2nc3ccccc3n2CCN2CCCCC2)c1,/,-0.4,?,-18.4,7.7%,0.3%
Cc1cc(C)c(NC(=O)COC(=O)Cc2cccs2)c(C)c1,19.8%,/,-10.4%,/,/,/
CC1CC(c2ccccc2)n2nc(NC(=O)c3ccco3)nc2N1 (configuration not stated),8.28µM*,-7.9,11.8%,-8.3,1.0%,?
CC(C)c1nc(CNC(=O)c2cc(COc3c(F)cccc3F)on2)cs1,-21.6%,0.7,10.4%,-3.4,2.9%,-2.0%
SMILES,Pf growth 96h,CHX counter,Pf growth 48h,Shiga toxin inh,FBPA Giardia inh,NS1 inh
COC(=O)c1cc(Cl)c(NC(=O)c2cc(OC)c(OC)c(OC)c2)cc1OC,11.3%,-2.9,17.5%,-5.2,2.5%,14.7%
CCOC(=O)c1sc(NC(=O)Nc2ccccc2Cl)cc1C,-74.9%,69.0*,-45.1%,112.8*,-10.2%,-1.0%
O=C(/C=C/c1ccc([N+](=O)[O-])cc1)Nc1ncc([N+](=O)[O-])s1,1.8%,33.5*,-60.7%,95.2*,-16.1%,/
CC(=O)N1CCC2(CC1)CCN(c1ccccn1)CC2,/,/,/,/,-3.7%,/
Cc1cccc(OCCNc2ccc([N+](=O)[O-])cn2)c1,-23.8%,6.4,14.4%,15.9,0.8%,/
CCn1c(SCC(=O)NC(=O)c2ccccc2OC)nc2ccccc21,?,10.3,28.7%,-19.3,/,15.4%
COc1cccc(CNC(=O)Cn2nc(C)c([N+](=O)[O-])c2C)c1,?,2.4,5.1%,1.5,-10.0%,10.1%
CC(Oc1ccc(Cl)cc1Cl)c1nc(-c2ccc(NC(=O)c3cccnc3)cc2)no1 (configuration not stated),9.3%,-2.4,3.29µM*,-4.5,-19.8%,-57.5%
Cc1cc(NC(=O)CSc2nc3cc(Cl)ccc3o2)no1,56.1%,-3.5,8.28µM*,-7.3,/,-0.1%
CC(C)CN(C(=O)c1ccc(-n2cncn2)c([N+](=O)[O-])c1)C1CCS(=O)(=O)C1 (configuration not stated),13.0%,/,-1.3%,/,/,/
Cc1ccccc1-n1ncc(C(C)NC(=O)c2ccco2)c1C (configuration not stated),10.0%,28.5*,43.5%,54.9*,2.0%,1.5%
O=S(=O)(Nc1cccc(-c2nc3cccnc3s2)c1)c1ccc2c(c1)OCCO2,17.4%,-1.9,1.7%,32.9,13.2%,-32.1%
Oc1ccc(Cl)cc1CNc1ccccn1,10.4µM*,15.1*,?,51.5,6.6%,-15.6%
S=C(Nc1ccccc1)c1nc2ccccc2s1,24.4%,56.5*,174.3%,82.7*,2.9%,1.6%
CSc1ccccc1OCc1cc(C(=O)NCCc2nc(C)cc(C)n2)no1,6.9%,24.0*,?,43.0*,13.7%,-2.9%
C#CCOCCOCCOCCNc1nc(N2CCOCC2)nc(N2CCN(C(=O)CCCCCCCCCCNC(=O)[C@H]([C@@H](C)CC)n3cc(CCCCN=C(N)N)nn3)CC2)n1,0.522µM*,/,0.37µM*,/,/,/
O=C(OCc1ccccc1)/C(=C/c1cccc(Br)c1)NC(=O)c1ccco1,0.5%,-3.5,?,-7.0,0.9%,-20.3%
CC(=O)CSc1nc2c(c(=O)[nH]c(=O)n2C)n1CCCc1ccccc1,?,-2.4,-16.7%,/,-16.1%,2.1%
